{"source": "PubChem BioAssay (NCATS)", "key": {"[1]": {"molecular_target": "Glutathione peroxidase 1 (Homo sapiens) (UniProt P07203)", "sequence (P07203 whole entry, looked up)": "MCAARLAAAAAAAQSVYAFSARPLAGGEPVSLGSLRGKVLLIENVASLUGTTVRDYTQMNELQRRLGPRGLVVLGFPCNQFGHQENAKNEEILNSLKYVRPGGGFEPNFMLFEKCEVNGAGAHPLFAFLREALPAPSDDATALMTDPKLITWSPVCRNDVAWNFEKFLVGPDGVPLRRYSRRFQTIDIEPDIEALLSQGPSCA", "assay": "Primary qHTS Assay for Inhibitors of Recombinant Selenoprotein Glutathione Peroxidase 1 (GPX1) (AID 1845191)", "details": "recombinant GPX1, GR-coupled NADPH fluorescence, 15 min; series mostly up to 48.8 µM", "how_it_was_run": "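Recombinant GPX1 (10 nM final) was preincubated with compound for 30 min at room temperature, then reacted with 1 mM GSH, 0.5 mM CHP, 0.5 mM NADPH and 100 nM glutathione reductase; NADPH fluorescence (340/450 nm) was read at 0 and 15 min.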"}, "[2]": {"molecular_target": "Phospholipid hydroperoxide glutathione peroxidase GPX4 (Homo sapiens) (UniProt P36969)", "sequence (P36969 whole entry, looked up)": "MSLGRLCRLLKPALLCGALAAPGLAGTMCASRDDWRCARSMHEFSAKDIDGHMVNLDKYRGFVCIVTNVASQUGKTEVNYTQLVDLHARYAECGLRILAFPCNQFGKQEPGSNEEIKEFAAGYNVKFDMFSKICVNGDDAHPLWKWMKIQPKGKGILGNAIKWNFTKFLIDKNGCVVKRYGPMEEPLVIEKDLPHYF", "assay": "Primary qHTS Assay for Inhibitors of Recombinant Selenoprotein Glutathione Peroxidase 4 (GPX4) (AID 1845192)", "details": "recombinant GPX4, GR-coupled NADPH fluorescence, 15 min; series mostly up to 50 µM", "how_it_was_run": "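GR-coupled readout: 100 nM GR, 1 mM GSH, 0.5 mM NADPH; NADPH fluorescence (ex 340/em 450 nm) read at t=0 and after 15 min RT. GPX4 200 nM, preincubated 30 min with compound; substrate 0.5 mM CHP.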"}}, "note": "Records with an inconclusive call do not appear. A call without a number means that no potency is given here. Calls of active or inactive are those of the source. Calls come from the whole dose curve; as a rule, active = well fitted inhibition curve with a large enough effect; inconclusive = small, poorly fitted or top-dose-only effect; inactive = flat fitted curve, though single readings scatter. Note: nearly all actives have a fitted effect of over 65% in size."}
{"smiles": "CC(=O)NCc1c(I)c(NC(C)=O)c(I)c(C(=O)O)c1I", "values": [{"measurement": "Potency", "setting": "[1]", "value": "inactive"}, {"measurement": "Potency", "setting": "[2]", "value": "inactive"}]}
{"smiles": "NS(=O)(=O)c1cc(C2(O)NC(=O)c3ccccc32)ccc1Cl", "note": "(stereo unspecified)", "values": [{"measurement": "Potency", "setting": "[1]", "value": "inactive"}, {"measurement": "Potency", "setting": "[2]", "value": "inactive"}]}
{"smiles": "CC(C)C[C@@H](N)C(=O)O", "values": [{"measurement": "Potency", "setting": "[1]", "value": "inactive"}, {"measurement": "Potency", "setting": "[2]", "value": "inactive"}]}
